The values below come from PubChem BioAssay (EPA / NIEHS).

Inconclusive results are not listed. Activity calls are given as the source filed them. Rule for the calls: active = hit-call score of the fitted dose curve at least 0.9, where 1 is the maximum; inconclusive = response in the unintended direction; inactive = score below 0.9.

In this experiment the target is rat Neonicotinoid receptor (NNR), Chrna7 (gene 25302) (UniProt Q05941). The experiment can be described thus: NVS_LGIC_rNNR_BungSens: NovaScreen (NVS) Ligand-Gated Ion Channel Assay for rat Neonicotinoid receptor (NNR) (AID 2283315). The gist of the method: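 Rat cortical membrane preparation incubated 2.5 h with tritiated or iodinated radioligand and test chemical. Bound radioactivity was filtered and counted by scintillation, and displacement was analysed against DMSO.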
rat Neonicotinoid receptor (NNR), Chrna7 (gene 25302), sequence (Q05941 whole entry, looked up): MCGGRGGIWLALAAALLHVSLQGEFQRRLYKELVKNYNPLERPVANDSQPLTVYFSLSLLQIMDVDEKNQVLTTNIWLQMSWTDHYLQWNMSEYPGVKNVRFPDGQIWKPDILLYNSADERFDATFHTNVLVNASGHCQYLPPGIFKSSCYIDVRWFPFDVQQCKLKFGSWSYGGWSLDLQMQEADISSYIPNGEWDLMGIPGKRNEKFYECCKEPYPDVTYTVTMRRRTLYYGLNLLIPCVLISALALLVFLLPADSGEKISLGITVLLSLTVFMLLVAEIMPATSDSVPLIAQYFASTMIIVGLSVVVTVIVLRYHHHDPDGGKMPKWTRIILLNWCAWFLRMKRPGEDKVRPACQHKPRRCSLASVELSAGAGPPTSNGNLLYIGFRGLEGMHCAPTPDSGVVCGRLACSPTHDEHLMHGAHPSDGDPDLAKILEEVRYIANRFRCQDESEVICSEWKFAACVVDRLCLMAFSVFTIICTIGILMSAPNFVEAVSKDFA
`CNC(=O)ON=CC(C)(C)SC`: the outcome was inactive.
In the case of `N#CC(CCc1ccc(Cl)cc1)(Cn1cncn1)c1ccccc1` (centres undefined), the molecule was classed as inactive.
Turning to `Cc1ccc(-c2c(Cl)nc(C#N)n2S(=O)(=O)N(C)C)cc1`, the AC50 was 8.72 µM (active).
`CCOP(=S)(OCC)SCn1c(=O)oc2cc(Cl)ccc21`: the result was inactive.

The AC50 is the concentration giving half of the maximal activity seen.
